# A number with no mark means an inactive call. Inconclusive results are not listed. A call without a number means that no potency is given here. Activity calls are given as the source filed them. Unless noted, calls come from the whole dose curve; as a rule, active = well fitted curve in the direction sought with a large enough effect; inconclusive = small, poorly fitted or top-dose-only effect, or another doubt; inactive = no such curve, though single readings can be large; an effect the other way counts as inactive or inconclusive.
# Legend:
# [1] = Cell Viability - HUV-EC-C (AID 542); note: nearly all actives have a fitted effect of over 35% in size
# Summary of the method: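 HUV-EC-C human vascular endothelial cells, 1000/well, exposed to compound for 40 hr at 37 °C in complete medium. Intracellular ATP was read by CellTiter-Glo luminescence. AC50 came from Hill-equation fits of concentration-response data.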
# [2] = MultiTox-Fluor Cytotoxicity Assay - LYMP1-003 - Dead Cells (AID 961); note: nearly all actives have a fitted effect of over 70% in size
# Summary of the method: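 LYMP1-003 lymphoblastoid, 2500 cells/well, 5 hr settle then 16 hr cpd at 37 C; MultiTox-Fluor reagent 60 min RT; Ex/Em 485/520 dead-cell signal; norm. DMSO = 0%, 15 uM tetraoctylammonium bromide = 100%; Hill AC50.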
# [3] = Cell Viability - LYMP2-026 (AID 989); note: nearly all actives have a fitted effect of over 50% in size
# Summary of the method: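 Human lymphoblastoid LYMP2-026 cells, 2500/well, exposed to compound 24 h at 37 C in complete medium. Viability as intracellular ATP by CellTiter-Glo luminescence; AC50 from Hill fits of qHTS concentration-response.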
# [4] = target: Peroxisome proliferator-activated receptor gamma (Homo sapiens) (UniProt P37231); assay: qHTS assay for small molecule agonists of peroxisome proliferator-activated receptor gamma signaling (AID 588536; active = well fitted curve in the direction sought with a large enough effect in the signal ratio, with a control signal flat, not every such curve was filed as active; the % refers to the signal ratio)
# Summary of the method: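 Test agents, titrated, stimulated HEK293 UAS-bla cells overnight (16 h, 37 C). Substrate CCF4 was then added for two hours at room temperature before fluorescence reading.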
# [5] = target: Vitamin D3 receptor (Homo sapiens) (UniProt P11473); assay: qHTS assay for small molecule agonists of vitamin D receptor signaling (AID 588543; calls by dose curve)
# Summary of the method: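 Agonist-mode beta-lactamase reporter: HEK293T VDR-UAS-bla cells in charcoal-stripped 2% FBS, compound series 16 h 37 C, CCF4 2 h RT. EC50 from Hill fit, scaled against DMSO and 50 nM calcitriol control.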
# [6] = target: Voltage-gated inwardly rectifying potassium channel KCNH2 (Homo sapiens) (UniProt Q12809); assay: qHTS Assay for Small Molecule Inhibitors of the Human hERG Channel Activity (AID 588834);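 note: top concentration of the series differs between compounds; lower thallium flux fluorescence means stronger hERG block; nearly all actives have a fitted effect of over 50% in size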
# Summary of the method: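 Kinetic FDSS fluorescence; U2OS + hERG BacMam (~100 virus particles/cell); FluxOR Tl+ flux; ~10 min cpd; AC50 (Hill).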
# [7] = target: Tumor necrosis factor (Homo sapiens) (UniProt P01375); assay: qHTS assay to identify small molecules that stimulate Tumor Necrosis Factor-alpha (TNF-alpha) secretion (AID 651757; active = well fitted curve in the direction sought with a large enough effect in the signal ratio; the % refers to the signal ratio)
# Summary of the method: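 THP-1 cells (3000/well) exposed to compounds 17 hrs at 37 C. Secreted TNF-alpha detected by HTRF with cryptate- and XL665-labeled anti-TNF-alpha antibodies after 3 hr at room temperature.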
# [8] = target: Nuclear receptor ROR-gamma (Homo sapiens) (UniProt P51449); assay: qHTS assay for small molecule antagonists of the retinoid-related orphan receptor gamma (ROR-gamma) signaling pathway (AID 651802);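 note: luciferase reporter luminescence driven by ROR response element; series mostly up to about 92 µM; nearly all actives have a fitted effect of over 60% in size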
# Summary of the method: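 CHO cells with TET-inducible ROR-gamma and RORE-luciferase reporter, dosed then doxycycline-induced. After 16 h at 37C, One-Glo luminescence read; decreased signal indicates antagonism.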
# [9] = Cell Viability - LYMP1-002 - Assay at 24 hr (AID 993)
# Summary of the method: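 Human lymphoblastoid LYMP1-002 cells (2500/well) treated 24 h at 37 °C; viability as intracellular ATP by CellTiter-Glo luminescence. Tetraoctylammonium bromide as positive control; AC50 from Hill-equation fits of qHTS concentration-response.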
# [10] = target: Estrogen receptor (Homo sapiens) (UniProt P03372); assay: qHTS assay for small molecule antagonists of estrogen receptor alpha signaling (AID 588513; active = well fitted curve in the direction sought with a large enough effect in the signal ratio, with a control signal flat, not every such curve was filed as active; the % refers to the signal ratio)
# Summary of the method: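 Antagonist mode: inhibition of 0.5 nM 17-beta-estradiol-driven beta-lactamase reporter in HEK 293 ER-alpha-UAS-bla cells, 18 h at 37C, CCF4 readout after 2 h at RT. Normalised to estradiol and DMSO; titration fitted to Hill.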
# [11] = target: Estrogen receptor (Homo sapiens) (UniProt P03372); assay: qHTS assay for small molecule agonists of estrogen receptor alpha signaling (AID 588514; calls by dose curve; note: nearly all actives have a fitted effect of over 70% in size)
# Summary of the method: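 ER-alpha-UAS-bla GripTite HEK293 cells, 5000/well in 2% charcoal/dextran-stripped FBS medium, treated with compound titrations 18 h at 37 C. CCF4 beta-lactamase read by fluorescence after 2 h RT; normalised to 20 nM 17-beta-estradiol (100%) and DMSO (0%), Hill fit for EC50 and efficacy.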
# [12] = target: Glucocorticoid receptor (Homo sapiens) (UniProt P04150); assay: qHTS assay for small molecule agonists of glucocorticoid receptor signaling (AID 588532; active = well fitted curve in the direction sought with a large enough effect in the signal ratio, with a control signal flat; the % refers to the signal ratio); details: HeLa MMTV-bla, beta-lactamase ratio, agonist, 18 h; stronger effect = higher value; percent of dexamethasone control, DMSO zero
# Summary of the method: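 MMTV-bla HeLa, beta-lactamase reporter; medium with 1% charcoal/dextran-stripped FBS; cpds up to 92 uM, 18 h, 37 C; CCF4 readout 460/530 nm; Hill fit → EC50, efficacy vs 0.1 uM dexamethasone = 100%.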
# [13] = target: Peroxisome proliferator-activated receptor delta (Homo sapiens) (UniProt Q03181); assay: qHTS assay for small molecule antagonists of peroxisome proliferator-activated receptor delta signaling (AID 588535; active = well fitted inhibition curve with a large enough effect in the signal ratio, with a control signal flat, not every such curve was filed as active; the % refers to the signal ratio)
# Summary of the method: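 Reporter: UAS-bla under PPAR-delta response element, HEK293T host. Medium: 2% charcoal/dextran FBS. Dosing: titration, 18 hrs, 37 C. Detection: CCF4, 2 hrs RT, 405 ex/460 and 530 em.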
# [14] = qHTS assay for small molecule agonists of the antioxidant response element (ARE) signaling pathway (AID 651741; active = well fitted activation curve with a large enough effect in the signal ratio; the % refers to the signal ratio; note: potency is the fitted concentration of half-maximal effect)
# Summary of the method: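 Compounds in DMSO are pinned onto HepG2 ARE-bla cells (2,000/well) that were preincubated 5 h; plates stay 16 h at 37 C, then beta-lactamase activity is detected with LiveBLAzer B/G substrate by fluorescence.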
# [15] = qHTS assay for small molecule antagonists of the retinoid-related orphan receptor gamma (ROR-gamma) signaling pathway - cell viability counter screen (AID 720652; active = well fitted curve in the direction sought with a large enough effect in the repeat runs; an effect the other way counts as inactive or inconclusive;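 note: series mostly up to about 92 µM; compound exposure lasted 16 hr before ATP read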)
# Summary of the method: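 CHO cells carrying TET-inducible ROR and RORE-luciferase reporter, plated 5 hr, then dosed with compound plus doxycycline. After 16 hr at 37 C, viability read as intracellular ATP by CellTiter-Glo luminescence.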
# [16] = qHTS assay for small molecule activators of the human pregnane X receptor (PXR) signaling pathway (AID 720659; call rule not given here)
# [17] = target: Cytochrome P450 3A4 (Homo sapiens) (UniProt P08684); assay: qHTS Assay for Inhibitors and Substrates of Cytochrome P450 3A4 (AID 884); note: series mostly up to about 57 µM; nearly all actives have a fitted effect of over 50% in size
# Summary of the method: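 20 nM human CYP3A4 with 25 uM Luciferin-PPXE (at KM) in 200 mM KPO4, preincubated 10 min with compound; NADPH regeneration started a 60 min RT reaction. Luciferin detected by luminescence, normalized to 57 uM ketoconazole as full inhibition.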
# [18] = target: Glucocorticoid receptor (Homo sapiens) (UniProt P04150); assay: qHTS assay for small molecule antagonists of glucocorticoid receptor signaling (AID 588533; active = well fitted inhibition curve with a large enough effect in the signal ratio, with a control signal flat, not every such curve was filed as active; the % refers to the signal ratio;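 note: cells stimulated with 2 nM dexamethasone as agonist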)
# Summary of the method: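 Antagonist-mode qHTS: compound titrations added to GRE-bla HeLa cells, then dexamethasone 2 nM final; 18 h, 37 C. CCF4 FRET fluorescence normalized to dexamethasone and DMSO; IC50 from Hill fit.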
# [19] = qHTS assay for small molecule activators of the nuclear factor-kappa B (NF-kB) signaling pathway (AID 651749; active = well fitted activation curve with a large enough effect in the signal ratio; the % refers to the signal ratio; note: series mostly up to about 77 µM); details: NF-kB-bla ME-180 cells, beta-lactamase FRET ratio, 16 h; stronger effect = higher value
# Summary of the method: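 Screening used 2,000 ME-180 reporter cells per well exposed to pinned compound (23 nL) or DMSO; after 16 hr at 37C, beta-lactamase expression under NF-kB control was assessed through FRET.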
# [20] = Cellular Toxicity (caspase-3) NIH 3T3 (AID 666);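 note: caspase signal read after 16 h compound exposure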
# Summary of the method: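 Mouse NIH 3T3 fibroblasts (1000/well) treated 16 h at 37 C; caspase-3/7 activity measured by Caspase-Glo 3/7 luminescence after 20 min. Normalized to DMSO and 100 uM tamoxifen; AC50 from Hill fits.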
# Chain of Glucocorticoid receptor (Homo sapiens) (P04150 whole entry, looked up): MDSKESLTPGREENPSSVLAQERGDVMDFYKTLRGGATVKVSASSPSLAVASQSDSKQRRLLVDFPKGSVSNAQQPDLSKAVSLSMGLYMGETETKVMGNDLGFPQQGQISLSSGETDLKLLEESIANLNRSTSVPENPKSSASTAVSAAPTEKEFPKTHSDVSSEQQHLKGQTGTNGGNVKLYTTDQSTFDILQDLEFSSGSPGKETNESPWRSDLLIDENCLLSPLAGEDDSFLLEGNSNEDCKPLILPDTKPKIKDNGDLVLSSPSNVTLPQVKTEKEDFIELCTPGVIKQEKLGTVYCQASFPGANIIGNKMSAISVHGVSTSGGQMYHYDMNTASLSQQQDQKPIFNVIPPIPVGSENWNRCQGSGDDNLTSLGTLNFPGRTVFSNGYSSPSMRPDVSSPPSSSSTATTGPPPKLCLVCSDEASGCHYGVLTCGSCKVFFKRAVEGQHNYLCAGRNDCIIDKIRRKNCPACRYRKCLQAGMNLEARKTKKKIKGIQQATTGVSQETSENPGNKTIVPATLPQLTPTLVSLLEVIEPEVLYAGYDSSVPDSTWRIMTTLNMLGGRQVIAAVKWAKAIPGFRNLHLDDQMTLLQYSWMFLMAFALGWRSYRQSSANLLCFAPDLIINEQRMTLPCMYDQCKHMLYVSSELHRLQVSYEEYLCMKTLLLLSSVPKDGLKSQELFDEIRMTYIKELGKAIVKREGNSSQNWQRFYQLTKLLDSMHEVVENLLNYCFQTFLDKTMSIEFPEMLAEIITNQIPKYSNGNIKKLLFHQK
# Chain of Peroxisome proliferator-activated receptor gamma (Homo sapiens) (P37231 whole entry, looked up): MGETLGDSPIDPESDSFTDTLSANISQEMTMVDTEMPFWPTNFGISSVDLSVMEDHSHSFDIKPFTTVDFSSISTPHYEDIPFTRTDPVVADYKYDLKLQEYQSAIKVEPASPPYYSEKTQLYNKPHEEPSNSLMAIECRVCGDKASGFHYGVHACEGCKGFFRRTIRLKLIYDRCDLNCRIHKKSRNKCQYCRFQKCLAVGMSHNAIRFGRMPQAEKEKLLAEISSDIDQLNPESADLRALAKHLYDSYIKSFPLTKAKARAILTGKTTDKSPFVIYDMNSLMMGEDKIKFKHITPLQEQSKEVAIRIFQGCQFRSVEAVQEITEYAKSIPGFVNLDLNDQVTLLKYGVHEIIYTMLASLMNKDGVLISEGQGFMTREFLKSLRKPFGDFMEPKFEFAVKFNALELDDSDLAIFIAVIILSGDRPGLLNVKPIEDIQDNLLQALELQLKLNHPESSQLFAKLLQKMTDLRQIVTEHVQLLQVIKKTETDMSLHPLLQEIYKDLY
# Chain of Estrogen receptor (Homo sapiens) (P03372 whole entry, looked up): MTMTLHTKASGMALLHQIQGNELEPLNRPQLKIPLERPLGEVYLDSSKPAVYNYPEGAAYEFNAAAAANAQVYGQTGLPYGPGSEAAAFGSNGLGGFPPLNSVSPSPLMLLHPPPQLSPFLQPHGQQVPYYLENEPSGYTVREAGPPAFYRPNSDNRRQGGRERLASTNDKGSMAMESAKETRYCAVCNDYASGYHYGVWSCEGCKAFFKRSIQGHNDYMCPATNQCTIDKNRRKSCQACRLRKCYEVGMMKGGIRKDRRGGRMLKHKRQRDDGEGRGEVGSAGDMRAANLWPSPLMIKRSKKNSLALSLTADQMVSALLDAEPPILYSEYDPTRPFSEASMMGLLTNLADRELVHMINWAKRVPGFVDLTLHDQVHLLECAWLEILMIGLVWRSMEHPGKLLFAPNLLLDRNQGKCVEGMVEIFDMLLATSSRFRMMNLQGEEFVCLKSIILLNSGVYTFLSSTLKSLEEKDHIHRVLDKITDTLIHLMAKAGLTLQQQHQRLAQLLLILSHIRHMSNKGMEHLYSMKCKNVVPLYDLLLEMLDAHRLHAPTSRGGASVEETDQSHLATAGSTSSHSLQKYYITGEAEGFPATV
# Chain of Voltage-gated inwardly rectifying potassium channel KCNH2 (Homo sapiens) (Q12809 whole entry, looked up): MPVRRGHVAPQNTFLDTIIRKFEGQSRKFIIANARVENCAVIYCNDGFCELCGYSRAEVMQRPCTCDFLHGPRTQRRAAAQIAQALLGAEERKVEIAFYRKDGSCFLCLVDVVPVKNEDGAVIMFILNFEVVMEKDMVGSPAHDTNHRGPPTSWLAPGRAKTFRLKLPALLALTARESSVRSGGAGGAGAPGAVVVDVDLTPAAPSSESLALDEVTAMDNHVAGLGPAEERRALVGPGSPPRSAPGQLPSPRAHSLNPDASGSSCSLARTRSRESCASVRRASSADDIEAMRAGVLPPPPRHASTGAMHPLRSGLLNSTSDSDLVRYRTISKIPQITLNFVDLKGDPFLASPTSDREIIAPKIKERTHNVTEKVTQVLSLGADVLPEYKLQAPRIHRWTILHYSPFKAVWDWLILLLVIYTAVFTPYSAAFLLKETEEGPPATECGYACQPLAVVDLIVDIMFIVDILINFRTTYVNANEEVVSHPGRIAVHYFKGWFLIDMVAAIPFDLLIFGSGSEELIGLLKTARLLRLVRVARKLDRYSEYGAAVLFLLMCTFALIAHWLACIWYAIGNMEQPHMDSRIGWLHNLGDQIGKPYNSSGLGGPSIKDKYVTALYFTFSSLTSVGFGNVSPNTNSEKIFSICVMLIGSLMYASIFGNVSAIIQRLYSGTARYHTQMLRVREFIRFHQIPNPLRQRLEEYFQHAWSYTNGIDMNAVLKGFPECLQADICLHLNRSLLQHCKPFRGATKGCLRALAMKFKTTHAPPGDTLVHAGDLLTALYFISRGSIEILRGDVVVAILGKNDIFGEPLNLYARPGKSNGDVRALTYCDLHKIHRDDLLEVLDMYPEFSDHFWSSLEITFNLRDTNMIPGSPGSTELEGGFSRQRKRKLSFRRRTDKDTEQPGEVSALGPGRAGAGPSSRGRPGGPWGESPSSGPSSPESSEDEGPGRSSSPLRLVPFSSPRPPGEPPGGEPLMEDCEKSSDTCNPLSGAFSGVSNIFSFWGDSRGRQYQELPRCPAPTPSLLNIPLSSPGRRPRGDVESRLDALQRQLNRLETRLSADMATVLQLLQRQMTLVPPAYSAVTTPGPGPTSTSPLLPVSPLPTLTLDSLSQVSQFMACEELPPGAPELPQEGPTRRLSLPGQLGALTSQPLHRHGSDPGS
# Chain of Cytochrome P450 3A4 (Homo sapiens) (P08684 whole entry, looked up): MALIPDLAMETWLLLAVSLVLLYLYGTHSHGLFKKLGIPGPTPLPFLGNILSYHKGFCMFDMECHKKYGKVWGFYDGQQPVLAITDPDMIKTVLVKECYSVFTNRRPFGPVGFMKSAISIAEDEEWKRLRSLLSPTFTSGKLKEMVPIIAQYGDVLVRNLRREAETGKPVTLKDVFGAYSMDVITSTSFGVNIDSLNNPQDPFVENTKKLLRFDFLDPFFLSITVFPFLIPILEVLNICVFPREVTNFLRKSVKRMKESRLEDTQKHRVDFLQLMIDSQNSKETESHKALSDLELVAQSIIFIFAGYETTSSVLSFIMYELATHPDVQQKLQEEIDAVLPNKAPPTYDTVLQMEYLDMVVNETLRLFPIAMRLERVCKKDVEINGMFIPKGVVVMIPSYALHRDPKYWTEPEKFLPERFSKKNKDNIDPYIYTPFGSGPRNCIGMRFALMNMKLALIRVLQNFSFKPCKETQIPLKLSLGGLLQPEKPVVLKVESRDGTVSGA
# Chain of Vitamin D3 receptor (Homo sapiens) (P11473 whole entry, looked up): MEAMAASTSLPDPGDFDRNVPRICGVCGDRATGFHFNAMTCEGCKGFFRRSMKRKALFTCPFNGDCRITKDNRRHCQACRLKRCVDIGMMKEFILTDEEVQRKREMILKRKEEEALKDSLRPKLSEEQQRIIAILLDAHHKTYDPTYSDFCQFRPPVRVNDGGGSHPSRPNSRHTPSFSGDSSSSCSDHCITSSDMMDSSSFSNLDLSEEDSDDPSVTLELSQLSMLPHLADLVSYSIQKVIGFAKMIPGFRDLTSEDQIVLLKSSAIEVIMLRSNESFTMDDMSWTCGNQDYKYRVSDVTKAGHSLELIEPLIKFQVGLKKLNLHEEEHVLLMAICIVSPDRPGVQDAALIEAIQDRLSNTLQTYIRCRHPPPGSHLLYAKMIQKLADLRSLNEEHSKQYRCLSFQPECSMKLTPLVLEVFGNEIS
# Chain of Tumor necrosis factor (Homo sapiens) (P01375 whole entry, looked up): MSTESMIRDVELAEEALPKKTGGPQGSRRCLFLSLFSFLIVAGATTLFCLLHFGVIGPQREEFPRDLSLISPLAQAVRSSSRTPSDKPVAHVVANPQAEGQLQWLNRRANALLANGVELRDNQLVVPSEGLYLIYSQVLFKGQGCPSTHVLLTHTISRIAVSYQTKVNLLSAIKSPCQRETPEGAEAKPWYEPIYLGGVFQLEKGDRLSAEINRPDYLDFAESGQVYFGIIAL
# Chain of Peroxisome proliferator-activated receptor delta (Homo sapiens) (Q03181 whole entry, looked up): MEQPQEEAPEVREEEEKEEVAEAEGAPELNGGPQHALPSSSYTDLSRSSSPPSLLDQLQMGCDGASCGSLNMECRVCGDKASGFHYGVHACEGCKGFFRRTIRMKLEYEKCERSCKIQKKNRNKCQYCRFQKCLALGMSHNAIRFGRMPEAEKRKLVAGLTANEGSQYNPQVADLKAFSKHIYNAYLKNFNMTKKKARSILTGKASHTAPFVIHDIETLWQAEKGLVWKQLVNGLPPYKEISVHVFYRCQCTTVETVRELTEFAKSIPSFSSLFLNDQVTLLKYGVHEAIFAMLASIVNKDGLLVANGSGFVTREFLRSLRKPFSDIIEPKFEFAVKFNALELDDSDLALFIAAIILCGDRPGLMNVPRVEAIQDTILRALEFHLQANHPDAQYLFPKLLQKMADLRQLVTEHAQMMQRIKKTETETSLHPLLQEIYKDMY
SMILES,Potency [1],Potency [2],Potency [3],outcome [4],Potency [5],Potency [6],Potency [7],Potency [8],Potency [9],outcome [10],Potency [11],activation [12],outcome [13],Potency [14],Potency [15],outcome [16],Potency [17],Potency [18],activation [19],outcome [20]
C=CC(=O)CC,inactive,inactive,inactive,inactive,inactive,inactive,inactive,inactive,–,–,–,–,–,–,–,–,–,–,–,–
CCCCC(CC)COCCCN (stereo unspecified),–,inactive,–,–,–,inactive,inactive,–,inactive,inactive,inactive,-4.42%,inactive,inactive,inactive,inactive,–,–,–,–
Cc1ccccc1OCC1CO1 (stereo unspecified),–,inactive,inactive,inactive,inactive,inactive,inactive,inactive,–,inactive,inactive,-5.02%,–,inactive,inactive,inactive,inactive,inactive,-1.53%,–
NC(=O)Nc1nc2ccccc2[nH]1,–,inactive,–,inactive,inactive,inactive,inactive,inactive,inactive,inactive,inactive,–,inactive,inactive,inactive,–,inactive,–,-0.124%,–
Cc1ccc(C(=O)O)cc1[N+](=O)[O-],inactive,inactive,inactive,inactive,inactive,inactive,inactive,–,inactive,inactive,inactive,–,–,–,inactive,inactive,inactive,–,-1.02%,inactive
OCC(CBr)(CBr)CBr,inactive,–,inactive,inactive,inactive,inactive,inactive,–,inactive,inactive,inactive,0.0544%,inactive,inactive,inactive,–,–,–,0.264%,–
Cc1ccc2ccc3cccc4ccc1c2c34,inactive,inactive,inactive,inactive,–,–,inactive,–,inactive,inactive,inactive,-3.78%,inactive,59.6 µM (active),–,inactive,–,inactive,-0.92%,inactive
Cc1ccc(N)cc1[N+](=O)[O-],inactive,inactive,inactive,inactive,inactive,inactive,inactive,inactive,–,–,–,0.881%,inactive,–,inactive,inactive,–,inactive,0.0603%,–
CC(C)COC(=O)COc1cc(Cl)c(Cl)cc1Cl,–,inactive,–,inactive,–,–,–,inactive,inactive,inactive,inactive,-3.56%,inactive,42.2 µM (active),inactive,inactive,inactive,–,-1.07%,inactive
